Compounds with a hit are over-represented: about 2.7% of the library has one in this group of screens.
KDM5B inh = blocks human KDM5B histone demethylase activity. Potency, µM (highest dose often 57.7 µM), usual class: inhibitors. KDM5B demethylase, FDH-coupled NADH fluorescence (FDH is formaldehyde dehydrogenase). actives 2.6% (n = 220,000). AID 1347165; active = well fitted inhibition curve with a large enough effect; inconclusive = small, poorly fitted or top-dose-only effect; inactive = no such curve, though single readings can be large or run the other way; also: nearly all actives have a fitted effect of over 70% in size
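Here, H3K4me3 peptide (12.5 µM in substrate mix) is demethylated by KDM5BΔAP, 200 nM final, after 10 min compound exposure. Formaldehyde product is coupled through FDH (0.25 U/mL in mix) to NADH fluorescence; 30-min ΔRFU feeds dose-response curves.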
IP6K1 inhibitor = IP6K1 kinase inhibition. actives 0.81% (n = 140,000). activity change, % (series mostly up to about 58 µM). IP6K1 kinase, ADP-Glo luminescence, 2 h; hits give low values; in the data active = activity change below about -25%
Target sequence (Q92551 whole entry, looked up): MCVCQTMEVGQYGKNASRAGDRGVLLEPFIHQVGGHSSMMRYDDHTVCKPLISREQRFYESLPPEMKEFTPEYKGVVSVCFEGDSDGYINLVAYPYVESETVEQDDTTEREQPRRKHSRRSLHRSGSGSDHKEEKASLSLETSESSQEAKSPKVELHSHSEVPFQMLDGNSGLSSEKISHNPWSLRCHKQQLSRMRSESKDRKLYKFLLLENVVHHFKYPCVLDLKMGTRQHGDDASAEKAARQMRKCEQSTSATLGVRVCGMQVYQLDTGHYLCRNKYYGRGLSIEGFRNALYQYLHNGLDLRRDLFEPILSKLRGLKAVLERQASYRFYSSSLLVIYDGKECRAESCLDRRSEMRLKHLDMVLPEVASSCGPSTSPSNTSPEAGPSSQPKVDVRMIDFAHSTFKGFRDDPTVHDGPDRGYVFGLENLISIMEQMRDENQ
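ADP-Glo luminescence measures ADP made by human IP6K1 during a 2 h RT reaction with ATP/IP6 (mix at 1.3 mM/130 uM); top library doses 57.5 and 19.1 uM final.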
Each line names hits and unclear results; the compound was inactive in the other large screens.

O=C(O)c1ccnc(-c2ccnc(NCCN3CCCCC3=O)n2)c1	KDM5B inh 22.4µM
O=C1N(Cc2ccccc2F)CCOC12CCN(Cc1ccccc1F)CC2	KDM5B inh 16µM
FC(F)Oc1ccc(-c2ccnc(=S)[nH]2)cc1	none (no result: IP6K1 inhibitor)
COC(=O)CNC(=O)c1cc(-c2ccccc2)nc2c1cnn2C	none (no result: KDM5B inh)
COCCn1c(C)nnc1-c1cc(Nc2ccccc2)ccn1	none
Cn1c(=O)c2c(nc(SCC(=O)NCc3ccc(F)cc3)n2Cc2ccccc2F)n(C)c1=O	none (no result: IP6K1 inhibitor)
O=C(O)c1cnc(-c2cc(NCc3ccccn3)nc3[nH]ccc23)c(Cl)c1	KDM5B inh inconclusive
O=C(NCc1cccc(F)c1)C1CCCN(c2nc3ncccc3o2)C1 (stereo not given)	none
CCCCn1nc(C(=O)NCC(c2ccco2)N2CCCCC2)c2ccccc2c1=O (stereo not given)	none (no result: IP6K1 inhibitor)
CCn1ccnc1CN1CCCC12CCN(c1ccc(C(F)(F)F)cn1)CC2	KDM5B inh 20µM
Cc1cn2nc(C(=O)NC3CCCCC3)cc2c(N2CCCC2)n1	KDM5B inh 28µM
CCn1c(-c2ccc(Br)cc2)cnc1SC(C)C(N)=O (stereo not given)	none (no result: IP6K1 inhibitor)
CCc1ncc(CN2CCCC23CCN(c2ccc(C(F)(F)F)cn2)CC3)cn1	KDM5B inh inconclusive
Cc1cc(N2CCNC(c3ccccc3)C2)n2nc(C)c(C)c2n1 (stereo not given)	none
COc1ccc(-c2noc(C3CC(=O)N(c4ccccc4)C3)n2)c(OC)c1 (stereo not given)	none
O=C(C1CCCC1)N1CCCN(c2nc3ncccc3o2)CC1	KDM5B inh 28µM
O=C(c1cccc2[nH]ccc12)N1CCC2(CC1)N=C(c1ccc(Cl)cc1)NO2	KDM5B inh inconclusive
COc1cccc(CNC(=O)c2nc3cccnc3n(C3CCCCC3)c2=O)c1	none (no result: KDM5B inh)
O=C(NC1CC1)c1ccc2nnc(-c3ccc(Cl)cc3)n2c1	KDM5B inh 50µM
Cc1cc(C(=O)N[C@@H]2CCOC[C@H]2OCC(=O)O)sc1-c1ccccc1	KDM5B inh 25µM
Cc1cn2nc(C(=O)NCc3cccc(Cl)c3)cc2c(N2CCCC2)n1	KDM5B inh 25µM
CC(=O)c1cccc(C#Cc2ccccc2)c1	none (no result: IP6K1 inhibitor)
O=C(c1cccc2[nH]ccc12)N1CC(Oc2cccc(-c3nc(-c4ccccc4)no3)c2)C1	KDM5B inh 25µM
C#CCn1cc(/C=C2/NC(=O)N(CC)C2=O)c2ccccc21	none (no result: IP6K1 inhibitor)
O=C(c1ccc(F)cc1)N1CC(Oc2cccc(-c3nc(-c4ccccc4)no3)c2)C1	KDM5B inh inconclusive
Cc1cccc(N2Cc3c(ncnc3N3CCC(c4ccccc4)CC3)N(C)CC2=O)c1	none (no result: KDM5B inh)
COc1ccc(-c2ccnc(N[C@H]3CO[C@H]4[C@@H]3OC[C@H]4OC(=O)Nc3cccc(C(C)=O)c3)n2)cc1	none
CC(=O)N1CCN(C(=O)c2cnc(N)nc2-c2ccccc2)CC(O)C1 (stereo not given)	KDM5B inh 25µM
CC(C)NC(=O)c1cc(Br)cn2ccnc12	KDM5B inh 40µM
Cc1cc(C(=O)OC(C)C(=O)N2CCCCCC2)c2ccccc2n1 (stereo not given)	none (no result: IP6K1 inhibitor)
COc1ccc(NC(=O)c2cc3c(N(C)Cc4ccccc4)nc(C)cn3n2)cc1OC	KDM5B inh 31.6µM
CCOc1cc(-c2noc(-c3nnn4c3COC(c3ccc(F)cc3)C4)n2)ccc1OC (stereo not given)	KDM5B inh 25.1µM
COc1cccc(-c2ccc(CN3CCCC3C(=O)NCc3ccc(C(F)(F)F)cc3)cc2)c1 (stereo not given)	none (no result: KDM5B inh)
COc1cc(C(=O)Nc2cccc(Cl)c2N2CCCC2)cc(OC)c1OC	none (no result: IP6K1 inhibitor)
COc1cc(-c2cnc3n[nH]c(-c4ccc(F)cc4C)c3n2)ccn1	KDM5B inh inconclusive
O=C1[C@H]2CN(Cc3ccc(Cl)cc3)C[C@H]2C(=O)N1CCc1ccccc1	none
c1cncc(-c2cc(-c3cccc4cc[nH]c34)cn3cncc23)c1	KDM5B inh 35µM
O=C(c1ccc(C(F)(F)F)cc1)N1CCC2(C1)C(=NC1CCCCC1)NC(=O)N2c1cc(F)cc(F)c1 (stereo not given)	none
Cc1nn(C)c(C)c1-c1ccnc(NCCC2(O)CCN(C)CC2)n1	KDM5B inh inconclusive
FC(F)(F)C1CN(c2ccc3cc(Cl)ccc3n2)CCO1 (stereo not given)	KDM5B inh 14µM
CN1CCOc2c(C(=O)NCc3cccnc3)cc(-c3ccc(CO)cc3)cc21	KDM5B inh 40µM
CCNC(=O)N[C@H]1CO[C@H]2[C@@H]1OC[C@@H]2Nc1nccc(-c2ccc(OC)cc2)n1	KDM5B inh 28.2µM
CCn1c(COc2ccccc2)nnc1SCC(=O)N1CCc2ccccc2C1	none (no result: IP6K1 inhibitor)
Cn1ncc2c(C(=O)N3CCC(Cc4ccccc4)CC3)cc(-c3cccc(F)c3)nc21	none (no result: KDM5B inh)
COCC1CCN(Cc2cc3ccc(OC)cc3nc2-c2cccc(C)c2)C1 (stereo not given)	KDM5B inh inconclusive
Cc1noc(C)c1[S+](=O)([O-])N1CCN(Cc2ccccc2-c2cccnc2)CC1	none (no result: KDM5B inh)
O=C(c1ccc(Cl)cc1)N1CC2(CCCN(CC3CCCCC3)C2)Cc2ccccc21 (stereo not given)	KDM5B inh inconclusive
c1cncc(-c2nc3ncccc3[nH]2)c1	KDM5B inh 35µM
O=C(CSc1ccc2ccccc2c1)c1ccc2c(c1)CCC2	none (no result: IP6K1 inhibitor)
O=C(O)c1ccc(Cc2ccccc2)o1	none (no result: IP6K1 inhibitor)
C#CCNC(=O)C1CCCN1Cc1ccc(-c2cc(C)cc(C)c2)cc1 (stereo not given)	none (no result: KDM5B inh)
CCCCCNC(=O)c1cc(-c2ccc(OC)cc2)nc2c1cnn2C	none (no result: KDM5B inh)
CCC1(CC)CCN(C(=O)CC2COc3ccc(C(=O)N(C)C)cc3N2C)C1 (stereo not given)	none
COc1ccc(CC(=O)N2CCN(c3nc4ncccc4o3)CC2)cc1	KDM5B inh inconclusive
COc1ccc2cc(CN3CCC(OC)CC3)c(-c3cccc(C)c3)nc2c1	KDM5B inh 25µM
CN(CC(=O)NC(=O)NCc1ccccc1)CC(=O)Nc1cccc(F)c1	none (no result: IP6K1 inhibitor)
COc1ccccc1-n1cc(-c2nc(C3CCOC3)no2)cn1 (stereo not given)	KDM5B inh 28.2µM
N#CC(C(=O)C(F)(F)F)c1ccccc1 (stereo not given)	none (no result: IP6K1 inhibitor)
COc1ccc2[nH]c3c(c2c1)CCNC31CCN(C(=O)C2CCOCC2)CC1	KDM5B inh 22.4µM
CCc1cccc(NC(=O)c2cc3n(n2)CC(c2ccc4c(c2)OCO4)OC3)c1 (stereo not given)	KDM5B inh inconclusive
C=CCn1cc2c3c(cccc31)[C@H](CC(C)C)N[C@H](C(=O)NCc1ccc(OC)cc1)C2	KDM5B inh inconclusive
COc1ccc(OCC(O)CN2CCC(=O)N(CC(C)(C)C)Cc3cc4c(cc32)OCO4)cc1 (stereo not given)	none (no result: KDM5B inh)
CCc1ccccc1NC(=O)c1n[nH]c(=O)c2ccccc12	none (no result: IP6K1 inhibitor)
COC(=O)[C@@H]1Cc2ncn(Cc3ccc(OC)cc3)c2CN1S(=O)(=O)c1cccc2c(N(C)C)cccc12	KDM5B inh 18µM
COC(=O)[C@@H]1Cc2ncn(Cc3ccccc3)c2CN1S(=O)(=O)c1cccc(C(F)(F)F)c1	none
CC(C)NC(=O)N[C@H]1C[C@H]2C(=O)NC[C@@H](CCC(=O)N3CCN(c4ccccc4)CC3)N2C1	KDM5B inh inconclusive
Cc1ccccc1-c1[nH]nc2ncc(-c3ccccc3O)nc12	none
